Nine molecules from PubChem BioAssay (NCATS) can be followed below.

Results filed as inconclusive are left out. Unmarked numbers belong to inactive results. Activity calls are given as the source filed them. Calls follow the shape of the dose curve; as a rule, active = well fitted curve in the direction sought with a large enough effect; inconclusive = small, poorly fitted or top-dose-only effect, or another doubt; inactive = no such curve, though single readings can be large; an effect the other way counts as inactive or inconclusive.

Assay [1] deals with Metallo-beta-lactamase type 2 (Klebsiella pneumoniae) (UniProt C7C422). Briefly: qHTS to identify inhibitors of the New Delhi Metallo-beta-lactamase (NDM): assay validation screen against the NCATS LOPAC Collection (AID 1794843). Also: potency is read from the fitted curve at half-maximal effect. The procedure, abridged: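 NDM-1 at 2 nM final in 50 mM HEPES pH 7.0, 1 uM ZnSO4, 0.01% Tween20, preincubated with LOPAC compounds pinned in DMSO; 50 uM nitrocefin (stock) added. Hydrolysis read as absorbance at 485 nm in the plateau phase.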
(In qHTS, concentration-response curves come from the screen itself.)

Assay [2] concerns the target Glutathione peroxidase 1 (Homo sapiens) (UniProt P07203). Briefly: Primary qHTS Assay for Inhibitors of Recombinant Selenoprotein Glutathione Peroxidase 1 (GPX1) (AID 1845191). Also: nearly all actives have a fitted effect of over 65% in size. As to activity, negative = inhibition: % is scaled to controls: 0 for no effect and ±100 for the full control effect. Summed up: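 GPX1 10 nM, GR 100 nM, GSH 1 mM, NADPH 0.5 mM, CHP 0.5 mM (final). 30-min cpd preincubation, RT. Ex340/Em450 read t=0, t=15 min.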
Assay [3] has as its target Phospholipid hydroperoxide glutathione peroxidase GPX4 (Homo sapiens) (UniProt P36969). As to the kind of experiment: Primary qHTS Assay for Inhibitors of Recombinant Selenoprotein Glutathione Peroxidase 4 (GPX4) (AID 1845192). Also: nearly all actives have a fitted effect of over 65% in size. The conditions noted are these: outcome: dose series up to 50 µM unless noted. Summed up:
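qHTS, GR-coupled: GPX4 200 nM + cpd 30 min RT → GSH 1 mM, NADPH 0.5 mM, GR 100 nM → CHP 0.5 mM start; fluor 340/450 at t0 and t15 min; no-enzyme wells as control.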

Assay [4] can be described thus: qHTS profiling for inhibitors of Plasmodium falciparum proliferation (AID 504749). Also: nearly all actives have a fitted effect of over 60% in size. Also: potency is read from the fitted curve at half-maximal effect.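 As to activity, negative = inhibition: 0% = DMSO vehicle and full inhibition = artemisinin control.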 Conditions: P. falciparum in erythrocytes, SYBR Green DNA, 72 h. Summed up:
(§1)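 Quantitative HTS: compounds pinned into medium, infected erythrocytes added (0.3% parasitemia, 2.5% hematocrit), 72 h culture at 37 C under 5% CO2. Saponin/Triton lysis with SYBR Green I, overnight RT, then fluorescence read.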

The subject of another assay is 3D7. The description is as above. The conditions noted are these: P. falciparum in erythrocytes, SYBR Green DNA, 72 h; series mostly up to 28.7 µM. The procedure, abridged:
as §1

The test system of a further assay is 7G8. The description is as above. Conditions: P. falciparum in erythrocytes, SYBR Green DNA, 72 h; series mostly up to 28.7 µM. Summed up: as §1
The test system of another assay is AA1029. The assay is described as above. Conditions: P. falciparum in erythrocytes, SYBR Green DNA, 72 h; series mostly up to 28.7 µM. Summed up:
as §1

For another assay, the system named is AS120. Described as above. Conditions: P. falciparum in erythrocytes, SYBR Green DNA, 72 h; series mostly up to 28.7 µM. The procedure, abridged:
as §1

A further assay deals with ATS189. The description is as above. The conditions noted are these: P. falciparum in erythrocytes, SYBR Green DNA, 72 h; series mostly up to 28.7 µM. Summed up: as §1
In the next assay the test system is ATS95. The description is as above. The conditions noted are these: P. falciparum in erythrocytes, SYBR Green DNA, 72 h; series mostly up to 28.7 µM. The procedure, abridged:
as §1

Where [5] appears, read: at 28.7 µM (top of the series), parasite line A.
The mark [6] stands for this setting: at 28.7 µM (top of the series), parasite line B.

Sequence of Glutathione peroxidase 1 (Homo sapiens) (P07203 whole entry, looked up): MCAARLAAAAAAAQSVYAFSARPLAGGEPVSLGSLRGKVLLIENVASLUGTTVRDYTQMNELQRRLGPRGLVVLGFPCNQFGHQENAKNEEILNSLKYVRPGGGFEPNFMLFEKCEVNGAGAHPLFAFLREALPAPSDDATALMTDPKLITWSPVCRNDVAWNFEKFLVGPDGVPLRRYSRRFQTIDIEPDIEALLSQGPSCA
Sequence of Metallo-beta-lactamase type 2 (Klebsiella pneumoniae) (C7C422 whole entry, looked up): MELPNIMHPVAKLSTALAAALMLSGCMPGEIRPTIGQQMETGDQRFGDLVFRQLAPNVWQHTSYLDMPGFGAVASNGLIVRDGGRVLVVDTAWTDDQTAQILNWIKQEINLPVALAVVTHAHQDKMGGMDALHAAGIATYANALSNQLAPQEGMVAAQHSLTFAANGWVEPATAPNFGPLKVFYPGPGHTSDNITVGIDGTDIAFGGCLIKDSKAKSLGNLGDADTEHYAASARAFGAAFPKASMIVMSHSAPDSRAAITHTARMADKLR
Sequence of Phospholipid hydroperoxide glutathione peroxidase GPX4 (Homo sapiens) (P36969 whole entry, looked up): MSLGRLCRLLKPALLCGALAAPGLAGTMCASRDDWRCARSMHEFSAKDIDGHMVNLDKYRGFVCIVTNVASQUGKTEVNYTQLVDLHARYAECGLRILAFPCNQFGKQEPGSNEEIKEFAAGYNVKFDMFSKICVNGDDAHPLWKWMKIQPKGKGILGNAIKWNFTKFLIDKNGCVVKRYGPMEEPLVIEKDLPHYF

Regarding `Cc1ccc(=O)n(-c2ccccc2)c1`, the Potency result (in [1]; in assay [2]; in the assay with 3D7; in the assay on 7G8; in the assay on AA1029; in the assay with AS120) was “inactive” each time. Further, the Potency result in the assay on ATS189 and in the assay on ATS95 was “inactive” in each case. For the same molecule, in assay [3], the outcome was inactive. In addition, the values for the activity, negative = inhibition in [4] (setting [5]) and in assay [4] (setting [6]) were 12.4% and 18.6%, respectively.

Turning to `Cc1nc2ccccn2c(=O)c1CCN1CCC(C(=O)c2ccc(F)cc2)CC1`, the Potency entry (in assay [1]; in [2]; in the assay on 3D7; in the assay on AS120) was “inactive” each time. Further, in [3], the outcome was inactive. Moreover, the activity, negative = inhibition was -18.1% in [4] (setting [5]) and 11.2% in assay [4] (setting [6]). Further, the Potency with 7G8 was 14.1 µM (active).

Regarding `CCOC(=O)c1cnc2c(cnn2CC)c1NN=C(C)C`, the Potency entry (in assay [1]; in assay [2]; with 3D7; with AA1029; in the assay with AS120; with ATS189) was “inactive” throughout. The Potency entry in the assay with ATS95 is “inactive”. Moreover, the outcome in [3] was inactive. For the same molecule, the activity, negative = inhibition in [4] (setting [5]) was 15.4%; in assay [4] (setting [6]) it was -4.13%. Besides, the Potency in the assay with 7G8 was 11.2 µM (active).

On to `NC(=O)N1c2ccccc2C=Cc2ccccc21`, for which the Potency entry (in assay [1]; in assay [2]; in the assay with 3D7; with 7G8; with AA1029; in the assay on AS120) was “inactive” in each case. Also, the Potency result in the assay with ATS189 and in the assay with ATS95 was “inactive” in each case. For the same molecule, the result in assay [3] was inactive. Further, the activity, negative = inhibition was -22.9% in assay [4] (setting [5]) and -3.8% in assay [4] (setting [6]).

For `O=C(O)CN(CCN(CC(=O)O)CC(=O)O)CCN(CC(=O)O)CC(=O)O`, the Potency in [1] was 2.82 µM (active). For the same molecule, the Potency result (in [2]; in the assay with 3D7; with 7G8; in the assay with AA1029; in the assay on AS120; with ATS189) was “inactive” in each case. For the same molecule, the Potency result in the assay on ATS95 was “inactive”. Moreover, in [3], the outcome was inactive. Besides, the activity, negative = inhibition in assay [4] (setting [5]) was 7.8%; in [4] (setting [6]), -1.15%.

For the molecule `CC[N+](C)(C)c1cccc(O)c1`, the Potency result (in assay [1]; in [2]; in the assay with 3D7; in the assay on 7G8; in the assay on AA1029; in the assay with AS120) was “inactive” each time. The Potency entry in the assay on ATS189 and with ATS95 was “inactive” throughout. The outcome in assay [3] was inactive. Besides, the activity, negative = inhibition in assay [4] (at 12.8 µM (top of the series), parasite line A) is 14.2%; in assay [4] (at 12.8 µM (top of the series), parasite line B), 8.4%.

For `CN=C(NC#N)NCCSCc1nc[nH]c1C`, the Potency entry (in assay [1]; in assay [2]; with 3D7; with 7G8; in the assay with AA1029; with AS120) was “inactive” each time. Moreover, the Potency entry in the assay on ATS189 and with ATS95 was “inactive” in each case. The outcome in assay [3] was inactive. In addition, the activity, negative = inhibition is -4.42% in assay [4] (setting [5]) and -7.15% in assay [4] (setting [6]).

For `CCCCCN(CCCCC)C(=O)C(CCC(=O)O)NC(=O)c1ccc(Cl)c(Cl)c1` (stereo unspecified), the Potency result (in [1]; in assay [2]; in the assay on 3D7; in the assay with 7G8; with AA1029; with AS120) was “inactive” each time. In addition, the Potency result with ATS189 and in the assay on ATS95 was “inactive” each time. Also, in [3], the result was inactive. For the same molecule, the activity, negative = inhibition is 16.8% in assay [4] (setting [5]) and 7.13% in assay [4] (setting [6]).

Regarding `Cc1ccc(Cl)c(Nc2ccccc2C(=O)O)c1Cl`, the Potency entry (in assay [1]; in [2]; with 3D7; in the assay on 7G8; in the assay on AA1029; in the assay with AS120) was “inactive” throughout. For the same molecule, the Potency entry with ATS189 and in the assay with ATS95 was “inactive” throughout. The result in assay [3] was inactive. In addition, the activity, negative = inhibition was -0.156% in assay [4] (setting [5]) and -3.06% in assay [4] (setting [6]).
